Compounds with a hit are over-represented: about 19% of the library has one in this group of screens.
HT1080-NT tox = kills 2HG-producing HT-1080-NT fibrosarcoma cells; HT-1080-NT fibrosarcoma viability, CellTiter-Glo ATP luminescence, 48 h; AID 686970; Potency, µM (doses to about 46.1 µM), for the others: at the highest dose activity, negative = less viability, usual class: cytotoxic; 360,000 compounds, 1.6% hits;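 note: NT is the 2HG producing partner of a matched IDH1 knockdown line; 0% = DMSO-treated cells and -100% = media-only wells without cells; nearly all actives have a fitted effect of over 55% in size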
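Read-out is CellTiter-Glo luminescence after 10 minutes at room temperature, following 48 hours' compound treatment of HT-1080-NT cells (750 cells/well, RPMI, 5% FBS, 37 degrees C).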
KB-3-1 tox = KB-3-1 parental cell cytotoxicity | KB-3-1 viability, CellTiter-Glo ATP luminescence, 72 h | AID 1347075 | Potency, µM (highest dose often 46.1 µM), most hits filed as cytotoxic | 400,000 compounds, 1.4% hits; note: nearly all actives have a fitted effect of over 60% in size
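72 h, 37 °C compound treatment of KB-3-1 parental cells; CellTiter-Glo added, 10 min, luminescence read. Data corrected against DMSO-only plates and normalized before curve fitting.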
DT40 TDP1 CPT = growth inhibition of DT40 Tdp1-/-;hTDP1 cells with camptothecin (screen for TDP1 inhibitors) | AID 686979 | chicken DT40 Tdp1-/-;hTDP1 cells + 20 nM CPT, ATP luminescence, 48 h | Potency, µM (doses to about 46.2 µM), inactives show top-dose activity change, negative = growth inhibition, hits mostly inhibitors | 420,000 compounds, 12% hits; note: nearly all actives have a fitted effect of over 55% in size
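Cell growth measured by CellTiter-Glo luminescence after a minimum 48 h, 37 C compound exposure with 20 nM CPT in Tdp1-knockout DT40 cells stably expressing hTDP1, seeded 400/well; qHTS titration format.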
HT1080 IDH1KD tx = toxicity to HT-1080 IDH1 knockdown cells (counter line) | Potency, µM (doses to about 46.1 µM), inactives show at the top dose activity, negative = toxicity, usual class: cytotoxic | 360,000 compounds, 2% hits | AID 686971 | HT-1080 IDH1 knockdown viability, ATP luminescence, 48 h;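 note: 0% = DMSO wells and -100% = cell-free medium wells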
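After a 2 h attachment period, IDH1KD HT-1080 cells took pin-transferred compound for 48 h at 37 °C; ATP-based luminescence after 10 min room-temperature reagent incubation reported viability.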
DT40 TDP1 no CPT = qHTS for Inhibitors of human tyrosyl-DNA phosphodiesterase 1 (TDP1): qHTS in cells in absence of CPT; DT40 Tdp1-/- hTDP1 cells, no CPT, ATP luminescence, 48 h; Potency, µM (titrated, usually from 46.2 µM), for inactives: at the highest dose activity change, negative = growth inhibition, usual class: inhibitors; 420,000 compounds, 15% hits; AID 686978, 2013; note: nearly all actives have a fitted effect of over 55% in size
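Seeded 400 DT40-hTDP1 cells/well (vehicle DMSO, no 20 nM CPT); pinned compounds; ≥48 hr at 37 °C; CellTiter-Glo luminescence as viability measure.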
KB-V1 MDR tox = KB-V1 MDR subline cytotoxicity. KB-V1 MDR cells viability, CellTiter-Glo, 72 h. Potency, µM (titrated, usually from 46.1 µM), usual class: cytotoxic. 400,000 compounds, 3.4% hits. AID 1347076; note: nearly all actives have a fitted effect of over 60% in size
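Compound-treated KB-V1 multidrug-resistant cells, 72 h, 37 degrees C; viability by CellTiter-Glo. Fitted qHTS curves give the values.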
Starred values were filed as active, the others as inactive; i = inactive; ? = inconclusive; . = no result given. Calls come from the whole dose curve; as a rule, active = well fitted curve in the direction sought with a large enough effect; inconclusive = small, poorly fitted or top-dose-only effect, or another doubt; inactive = no such curve, though single readings can be large; an effect the other way counts as inactive or inconclusive. Unless noted, % is set by controls: 0 for no effect and ±100 for the full control effect; potency is the fitted concentration of half-maximal effect.

SMILES	HT1080-NT tox	KB-3-1 tox	DT40 TDP1 CPT	HT1080 IDH1KD tx	DT40 TDP1 no CPT	KB-V1 MDR tox
CC(C)(C)OC(=O)N1CCC[C@H]1C(=O)NCc1ccc(F)cc1F	9%	i	0%	13%	1%	?
Cc1cc(-n2c(SCC(=O)Nc3ccc(F)c(F)c3)nc3n[nH]c(C)c3c2=N)ccc1Cl	?	i	2.6µM*	0%	1.5µM*	i
CC(=O)c1ccc(NC(=O)Nc2ccc(S(=O)(=O)N3CCCC3)cc2)cc1	-1%	.	?	-1%	15µM*	.
CCOc1ccc2c(c1)-c1c(ssc1=S)C(C)(C)N2C(=O)CSC1=NCCS1	-2%	i	?	-11%	12µM*	8.2µM*
COc1ccc(Cc2nnc(NC(=O)C3CC(=O)N(c4ccccc4)C3)s2)cc1OC (centres undefined)	-6%	i	-1%	-13%	-19%	i
Cc1ccc(S(=O)(=O)Nc2ccc(Oc3cccnc3)nc2)cc1	11%	i	14%	5%	3%	i
CCC1(c2ccccc2)NC(=O)N(CC(=O)Nc2cc(S(=O)(=O)N3CCCCC3)ccc2OC(C)C)C1=O (centres undefined)	-16%	i	23µM*	-11%	?	i
CCCN1CCC(N(CCc2ccccc2)Cc2ccccc2)CC1	-10%	i	-25%	-15%	?	i
Cc1sc(N/N=C/c2cc([N+](=O)[O-])ccc2O)nc1-c1ccccc1	-8%	i	15µM*	-1%	15µM*	i
CCN1C/C(=C\c2cc(OC)c(OC)c(OC)c2)C2=NN(c3ccccc3)C(c3cc(OC)c(OC)c(OC)c3)C2C1 (centres undefined)	7%	?	6.5µM*	-2%	5.8µM*	?
O=C(/C(=C/O)N=Nc1ccccc1)c1ccc(Cl)cc1	16µM*	i	?	18µM*	?	?
CC(CO)NS(=O)(=O)c1cc(Cl)ccc1F (centres undefined)	3%	i	14%	11%	-14%	i
O=C(NCCN1CCC(n2c(=O)[nH]c3ccccc32)CC1)c1ccc(Cl)c(Cl)c1	21µM*	?	?	?	18µM*	21µM*
CCN1CCN(c2ccc(S(=O)(=O)N3CCCCC3)cc2NC(=O)c2ccccc2)CC1	-1%	i	?	8%	?	i
COc1ccc(-c2cnnn2-c2ccc(NC(=O)c3ccco3)cc2)cc1OC	-6%	i	-5%	9%	-6%	i
Cc1cc(COc2ccccc2OCc2cc(C)no2)on1	-3%	i	-25%	5%	-1%	12µM*
CCN1C(C(=O)c2ccccc2)=C(OC(=O)COc2ccccc2)c2ccccc2S1(=O)=O	.	.	?	.	16µM*	.
CC(C)CCC(CC(C)O)C(=O)NNC(=S)Nc1ccccc1 (centres undefined)	-1%	i	9%	1%	9%	i
Cc1ccc(N2CCN(C(=O)c3[nH]c(C(F)(F)F)nc3-c3ccccc3)CC2)cc1	-23%	i	?	-28%	?	i
c1ccc(COc2ncnc3c2ncn3CCCNCC2CCCO2)cc1 (centres undefined)	-1%	i	-12%	1%	-12%	i
CCCn1c(SCC(=O)Nc2cc(C)on2)n[nH]c1=O	18%	i	0%	0%	-13%	i
CCCCCCCCN1C(=O)[C@H](CC(=O)NCCCOC)C[C@@]2(C(=O)OCC)CCCC=C12	?	?	23µM*	?	12µM*	?
O=C(CSCC(=O)N1CCCCC1)Nc1nc(-c2ccccc2)c(-c2ccccc2)s1	-29%	?	18µM*	?	16µM*	?

From PubChem
